Assay results from PubChem BioAssay (EPA / NIEHS).
Records with an inconclusive call do not appear. Activity calls are given as the source filed them. How the source made its calls, unless noted: active means hit-call score of the fitted dose curve at least 0.9, where 1 is the maximum; inconclusive means response in the unintended direction; inactive means score below 0.9.

What was measured:
[1] = ATG_TCF_b_cat_CIS: Attagene CIS-FACTORIAL HepG2 Assay for human T-Cell-Factor with beta-catenin (TCF/b-cat) (AID 2282965; active means hit-call score of the fitted dose curve at least 0.9, where 1 is the maximum; inactive means score below 0.9); conditions: HepG2 TCF/beta-catenin cis-reporter transcription, actives raise or lower the signal
How it was run: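 Measured: reporter mRNA in HepG2 transiently transfected with cis-promoter reporter units, 24 h after chemical addition. Fitting was bidirectional, DMSO as negative control.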

[2] = ATG_TAL_CIS: Attagene CIS-FACTORIAL HepG2 Assay for human TAL Basal Promoter (AID 2282966; active means hit-call score of the fitted dose curve at least 0.9, where 1 is the maximum; inactive means score below 0.9;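 further: background control endpoint measuring basal TAL promoter reporter mRNA not a specific factor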); conditions: HepG2 Attagene cis-factorial TAL promoter reporter; actives raise or lower the signal
How it was run: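 Endogenous transcription-factor activity is sensed in HepG2 cells through transfected cis-promoter reporter constructs. After 24 h dosing, reporter transcripts are quantified by RT-PCR and capillary electrophoresis. Gain or loss of signal is fitted relative to DMSO.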

[3] = ATG_VDRE_CIS: Attagene CIS-FACTORIAL HepG2 Assay for human Vitamin D Receptor Element (VDRE) (AID 2282968; active means hit-call score of the fitted dose curve at least 0.9, where 1 is the maximum; inactive means score below 0.9); conditions: HepG2 VDRE cis-reporter transcription, actives raise or lower the signal
How it was run: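 Measures endogenous factor activity through cis-element-driven reporter transcripts in transiently transfected HepG2. Cells are treated 24 h; reporter mRNA is quantified by RT-PCR and capillary electrophoresis; fitting is bidirectional.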

[4] = target: X-box-binding protein 1 (Homo sapiens) (UniProt P17861); assay: ATG_Xbp1_CIS: Attagene CIS-FACTORIAL HepG2 Assay for human X-box Binding Protein 1 (XBP1) (AID 2282972; active means hit-call score of the fitted dose curve at least 0.9, where 1 is the maximum; inactive means score below 0.9); conditions: HepG2 XBP1 cis-element reporter, Attagene multiplex; actives raise or lower the signal
How it was run: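 Changes in reporter transcript abundance, read by RT-PCR and capillary electrophoresis, reflect endogenous transcription factor activity. Transfected HepG2 cells received compound for 24 hours; DMSO defined baseline for bidirectional analysis.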

[5] = target: Oxysterols receptor LXR-beta (Homo sapiens) (UniProt P55055); assay: ATG_LXRb_TRANS: Attagene TRANS-FACTORIAL HepG2 Assay for human Liver X Receptor beta (LXRb) (AID 2282981); conditions: HepG2 Attagene TRANS GAL4-LXRb reporter, mRNA
How it was run: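 After 24 h of chemical treatment, transfected HepG2 cells yield total RNA; reporter cDNA is PCR-amplified, FAM-labelled, HpaI-cut and run on capillary electrophoresis. Signal reflects chimeric LXRb-Gal4 activity on GAL4-UAS reporters.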

[6] = target: Hepatocyte nuclear factor 4-alpha (Homo sapiens) (UniProt P41235); assay: ATG_HNF4a_TRANS: Attagene TRANS-FACTORIAL HepG2 Assay for human Hepatocyte Nuclear Factor 4 alpha (HNF4a) (AID 2282982); conditions: HepG2 HNF4a transactivation reporter, mRNA readout
How it was run: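 Multiplexed reporter assay: transfected HepG2, 24 h exposure, total RNA → oligo(dT) RT → PCR → 6-FAM extension → HpaI digest → CE fluorescence. DMSO = negative control.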

[7] = ATG_M_06_TRANS: Attagene TRANS-FACTORIAL HepG2 Assay for M06 Transcription Factor (Internal Marker) (AID 2282983); conditions: HepG2 Attagene TRANS M06 internal marker reporter;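 further: reporter transcript level by RT-PCR then capillary electrophoresis fluorescence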
How it was run: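 Human liver HepG2 cells bearing transiently transfected chimeric NR-GAL4 reporter units were treated with chemicals for 24 h. Total RNA was reverse-transcribed, reporter sequences amplified and labelled, then quantified by capillary electrophoresis. Activity was fitted upward relative to DMSO.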

[8] = target: Nuclear receptor subfamily 4 group A member 2 (Homo sapiens) (UniProt P43354); assay: ATG_NURR1_TRANS: Attagene TRANS-FACTORIAL HepG2 Assay for human Nuclear Receptor Related Protein 1 (NURR1) (AID 2282985); conditions: HepG2 Attagene TRANS reporter, mRNA readout
How it was run: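 Measures transcriptional activation by an exogenous NR-Gal4 chimera in transfected HepG2 liver cells. After 24 h, reporter RNA is reverse-transcribed, amplified and resolved by capillary electrophoresis; DMSO defines baseline.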

[9] = target: Transcriptional activator Myb (Homo sapiens) (UniProt P10242); assay: ATG_Myb_CIS: Attagene CIS-FACTORIAL HepG2 Assay for human Myeloblastosis (Myb) Proto-Oncogene Transcription Factor (AID 2282986; active means hit-call score of the fitted dose curve at least 0.9, where 1 is the maximum; inactive means score below 0.9); conditions: HepG2 Attagene CIS-FACTORIAL Myb reporter transcription; actives raise or lower the signal
How it was run: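 Endogenous transcription factor activity at a Myb-responsive cis element is reported in human liver HepG2 cells after 24 h chemical treatment. Reporter mRNA is detected by RT-PCR and capillary electrophoresis fluorescence, with DMSO as baseline.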

[10] = target: Nuclear receptor subfamily 1 group I member 3 (Homo sapiens) (UniProt Q14994); assay: ATG_CAR_TRANS: Attagene TRANS-FACTORIAL HepG2 Assay for human Constitutive Androstane Receptor (CAR) (AID 2282969); conditions: HepG2 Attagene TRANS-FACTORIAL CAR reporter;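 further: activators raise reporter mRNA above DMSO so AC50 marks induction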
How it was run: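 Signal is reporter mRNA induction relative to DMSO, measured 24 h after dosing by RT-PCR with fluorescent primer extension and capillary electrophoresis. Human HepG2 liver cells carried transiently transfected chimeric NR-Gal4/GAL4-UAS reporter constructs.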

[11] = target: Steroid hormone receptor ERR1 (Homo sapiens) (UniProt P11474); assay: ATG_ERRa_TRANS: Attagene TRANS-FACTORIAL HepG2 Assay for human Estrogen-Related Receptor alpha (ERRa) (AID 2282971); conditions: HepG2 Attagene TRANS reporter, ERRa transactivation
How it was run: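 HepG2 cells were transiently transfected with multiple GAL4-UAS reporter units, then dosed with compound for 24 h. Total RNA was reverse-transcribed, reporter cDNA PCR-amplified and fluorescently labelled, and fragments resolved by capillary electrophoresis; induction was compared with DMSO.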

[12] = ATG_M_19_TRANS: Attagene TRANS-FACTORIAL HepG2 Assay for M19 Transcription Factor (Internal Marker) (AID 2282974); conditions: HepG2 Attagene TRANS-FACTORIAL M19 internal marker reporter
How it was run: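 After transfection of HepG2 with GAL4-UAS-driven reporter constructs, cells are dosed for 24 h. Total RNA is reverse-transcribed, reporter sequences PCR-amplified and labelled, then HpaI-digested and sized by capillary electrophoresis.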

[13] = ATG_GAL4_TRANS: Attagene TRANS-FACTORIAL HepG2 Assay for GAL4 (Internal Marker) (AID 2282976); conditions: HepG2 Attagene TRANS GAL4 internal marker reporter
How it was run: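 Fluorescence from capillary electrophoresis of labelled RT-PCR products quantifies reporter mRNA induction after 24 h dosing of HepG2 cells carrying transfected GAL4-UAS reporter transcription units. Vehicle DMSO serves as baseline.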

[14] = target: Estrogen-related receptor gamma (Homo sapiens) (UniProt P62508); assay: ATG_ERRg_TRANS: Attagene TRANS-FACTORIAL HepG2 Assay for human Estrogen-Related Receptor gamma (ERRg) (AID 2282977); conditions: HepG2 Attagene TRANS reporter, ERRg transactivation;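 further: hits increase reporter signal over DMSO so potencies reflect activators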
How it was run: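 Exogenous NR-Gal4 chimera activity was assessed in HepG2 cells bearing transfected GAL4-UAS reporters. After 24 h dosing, total RNA underwent RT-PCR, fluorescent primer extension and HpaI digestion before capillary electrophoresis, with gain of signal scored against DMSO.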

[15] = target: Bile acid receptor (Homo sapiens) (UniProt Q96RI1); assay: ATG_FXR_TRANS: Attagene TRANS-FACTORIAL HepG2 Assay for Farnesoid X Receptor (FXR) (AID 2282979); conditions: HepG2 Attagene TRANS FXR-GAL4 reporter transcription;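 further: hits raise reporter mRNA above DMSO so AC50 marks FXR activation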
How it was run: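 Chimeric FXR-GAL4 activity in transiently transfected human HepG2 liver cells is scored as induction of reporter mRNA after 24 h of dosing. Detection uses RT-PCR with fluorescent labelling and capillary electrophoresis, with DMSO serving as baseline.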

[16] = ATG_M_32_TRANS: Attagene TRANS-FACTORIAL HepG2 Assay for M32 Transcription Factor (Internal Marker) (AID 2282984); conditions: HepG2 Attagene TRANS M32 internal marker reporter;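 further: transcript level of a background control reporter unit measured by RT-PCR and capillary electrophoresis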
How it was run: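 Cell-based TRANS-format assay in HepG2: exogenous chimeric GAL4 reporter units transiently expressed, compounds applied 24 h. Reporter mRNA detected by RT-PCR plus capillary electrophoresis; this readout is an internal background marker.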

[17] = target: Oxysterols receptor LXR-alpha (Homo sapiens) (UniProt Q13133); assay: ATG_LXRa_TRANS: Attagene TRANS-FACTORIAL HepG2 Assay for human Liver X Receptor alpha (LXRa) (AID 2282980); conditions: HepG2 Attagene TRANS reporter, LXRa transactivation
How it was run: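 Transient HepG2 transfectants, 24 h dosing, RT-PCR/CE mRNA reporter quantitation; gain-of-signal vs DMSO.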

[18] = target: Estrogen receptor (Homo sapiens) (UniProt P03372); assay: ATG_ERa_TRANS: Attagene TRANS-FACTORIAL HepG2 Assay for human Estrogen Receptor alpha (ERa) (AID 2282970); conditions: HepG2 Attagene TRANS ERa GAL4 reporter, mRNA
How it was run: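 Transfected HepG2 cells carrying GAL4-UAS-driven reporter units were dosed for 24 hours. Total RNA was reverse-transcribed, reporter sequences PCR-amplified, FAM-labelled, HpaI-digested and resolved by capillary electrophoresis. Increases over DMSO control defined activity.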

X-box-binding protein 1 (Homo sapiens), sequence (P17861 whole entry, looked up): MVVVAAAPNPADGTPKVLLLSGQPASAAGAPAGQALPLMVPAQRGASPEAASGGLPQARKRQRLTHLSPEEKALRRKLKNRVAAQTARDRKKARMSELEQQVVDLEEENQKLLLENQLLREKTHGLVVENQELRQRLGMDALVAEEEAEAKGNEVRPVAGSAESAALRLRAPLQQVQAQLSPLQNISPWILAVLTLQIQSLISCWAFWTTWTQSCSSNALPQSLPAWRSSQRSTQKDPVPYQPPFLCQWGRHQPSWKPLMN
Transcriptional activator Myb (Homo sapiens), sequence (P10242 whole entry, looked up): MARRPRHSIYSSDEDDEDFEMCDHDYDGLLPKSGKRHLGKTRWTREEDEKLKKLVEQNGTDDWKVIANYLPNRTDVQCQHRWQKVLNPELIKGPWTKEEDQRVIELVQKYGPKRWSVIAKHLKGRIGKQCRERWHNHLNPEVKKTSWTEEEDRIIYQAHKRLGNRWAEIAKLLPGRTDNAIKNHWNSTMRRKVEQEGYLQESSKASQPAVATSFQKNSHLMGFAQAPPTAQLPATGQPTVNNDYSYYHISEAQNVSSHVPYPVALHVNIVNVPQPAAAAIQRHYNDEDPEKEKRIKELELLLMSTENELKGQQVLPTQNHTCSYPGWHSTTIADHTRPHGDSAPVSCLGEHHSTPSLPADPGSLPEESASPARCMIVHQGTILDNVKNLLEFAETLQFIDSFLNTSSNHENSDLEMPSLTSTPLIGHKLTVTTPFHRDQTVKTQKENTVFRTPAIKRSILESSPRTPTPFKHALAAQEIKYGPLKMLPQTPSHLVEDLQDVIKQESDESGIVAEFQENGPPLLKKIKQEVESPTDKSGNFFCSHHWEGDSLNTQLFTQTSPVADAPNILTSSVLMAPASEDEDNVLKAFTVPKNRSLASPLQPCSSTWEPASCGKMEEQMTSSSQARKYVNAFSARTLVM
Hepatocyte nuclear factor 4-alpha (Homo sapiens), sequence (P41235 whole entry, looked up): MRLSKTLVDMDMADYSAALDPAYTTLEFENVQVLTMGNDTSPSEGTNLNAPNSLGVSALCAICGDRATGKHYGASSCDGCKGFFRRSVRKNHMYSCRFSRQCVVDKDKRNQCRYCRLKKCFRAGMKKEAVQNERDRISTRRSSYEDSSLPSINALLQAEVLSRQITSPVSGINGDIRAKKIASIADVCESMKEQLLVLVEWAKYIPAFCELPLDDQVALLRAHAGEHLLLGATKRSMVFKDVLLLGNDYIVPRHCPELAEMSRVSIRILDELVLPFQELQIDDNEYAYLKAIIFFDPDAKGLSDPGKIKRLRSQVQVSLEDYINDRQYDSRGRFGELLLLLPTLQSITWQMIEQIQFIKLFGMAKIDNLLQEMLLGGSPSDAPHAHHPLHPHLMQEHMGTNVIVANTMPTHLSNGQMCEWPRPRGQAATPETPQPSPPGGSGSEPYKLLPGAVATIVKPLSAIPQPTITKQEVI
Nuclear receptor subfamily 4 group A member 2 (Homo sapiens), sequence (P43354 whole entry, looked up, the tested form may be a part): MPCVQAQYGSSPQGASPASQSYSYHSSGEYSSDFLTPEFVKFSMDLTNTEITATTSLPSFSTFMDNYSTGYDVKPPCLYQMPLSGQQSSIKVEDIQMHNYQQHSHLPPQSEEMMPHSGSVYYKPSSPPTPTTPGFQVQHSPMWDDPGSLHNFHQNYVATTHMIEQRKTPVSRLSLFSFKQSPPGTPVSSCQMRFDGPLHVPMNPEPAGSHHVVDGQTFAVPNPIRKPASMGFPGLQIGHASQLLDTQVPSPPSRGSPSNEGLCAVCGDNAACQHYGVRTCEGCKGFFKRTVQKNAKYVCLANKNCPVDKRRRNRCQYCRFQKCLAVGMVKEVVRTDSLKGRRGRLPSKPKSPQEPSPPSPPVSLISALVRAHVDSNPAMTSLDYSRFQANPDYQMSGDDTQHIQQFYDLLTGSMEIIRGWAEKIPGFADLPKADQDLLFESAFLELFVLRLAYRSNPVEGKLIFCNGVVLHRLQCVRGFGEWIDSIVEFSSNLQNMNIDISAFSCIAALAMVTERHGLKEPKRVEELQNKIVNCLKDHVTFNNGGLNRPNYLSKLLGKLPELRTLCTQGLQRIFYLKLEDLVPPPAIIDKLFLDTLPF
Nuclear receptor subfamily 1 group I member 3 (Homo sapiens), sequence (Q14994 whole entry, looked up, the tested form may be a part): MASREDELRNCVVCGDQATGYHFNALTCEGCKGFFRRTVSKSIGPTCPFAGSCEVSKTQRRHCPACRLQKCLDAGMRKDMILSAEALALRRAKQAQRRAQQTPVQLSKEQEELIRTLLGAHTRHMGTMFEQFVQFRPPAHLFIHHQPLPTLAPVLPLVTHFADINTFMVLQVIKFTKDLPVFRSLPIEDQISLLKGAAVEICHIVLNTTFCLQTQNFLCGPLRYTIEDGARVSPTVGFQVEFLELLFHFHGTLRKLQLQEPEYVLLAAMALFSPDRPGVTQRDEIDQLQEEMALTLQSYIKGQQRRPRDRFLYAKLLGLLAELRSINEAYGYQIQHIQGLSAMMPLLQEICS
Oxysterols receptor LXR-alpha (Homo sapiens), sequence (Q13133 whole entry, looked up): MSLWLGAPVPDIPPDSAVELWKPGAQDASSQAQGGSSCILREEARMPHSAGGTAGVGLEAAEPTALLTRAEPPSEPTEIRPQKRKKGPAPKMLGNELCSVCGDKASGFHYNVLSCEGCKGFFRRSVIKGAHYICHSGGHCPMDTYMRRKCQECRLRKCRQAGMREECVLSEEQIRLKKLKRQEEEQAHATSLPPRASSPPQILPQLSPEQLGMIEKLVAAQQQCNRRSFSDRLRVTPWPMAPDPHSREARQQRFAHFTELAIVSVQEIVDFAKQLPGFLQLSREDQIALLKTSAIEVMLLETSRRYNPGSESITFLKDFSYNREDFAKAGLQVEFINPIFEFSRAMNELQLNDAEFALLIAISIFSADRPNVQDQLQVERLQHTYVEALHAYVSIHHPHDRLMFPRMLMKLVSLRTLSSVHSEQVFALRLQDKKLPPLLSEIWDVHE
Oxysterols receptor LXR-beta (Homo sapiens), sequence (P55055 whole entry, looked up, the tested form may be a part): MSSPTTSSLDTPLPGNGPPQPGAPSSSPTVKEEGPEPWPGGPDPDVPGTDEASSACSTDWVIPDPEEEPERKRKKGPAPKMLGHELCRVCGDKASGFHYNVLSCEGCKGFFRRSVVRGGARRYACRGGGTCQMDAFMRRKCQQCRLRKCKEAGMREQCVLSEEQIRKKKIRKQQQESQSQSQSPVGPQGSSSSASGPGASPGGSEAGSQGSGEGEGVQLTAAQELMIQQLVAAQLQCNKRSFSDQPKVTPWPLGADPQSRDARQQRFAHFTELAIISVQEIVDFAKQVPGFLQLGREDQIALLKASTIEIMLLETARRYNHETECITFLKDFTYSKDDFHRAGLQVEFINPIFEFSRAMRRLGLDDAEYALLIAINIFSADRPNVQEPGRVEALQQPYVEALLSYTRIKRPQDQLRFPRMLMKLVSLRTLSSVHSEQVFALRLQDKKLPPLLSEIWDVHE
Estrogen-related receptor gamma (Homo sapiens), sequence (P62508 whole entry, looked up, the tested form may be a part): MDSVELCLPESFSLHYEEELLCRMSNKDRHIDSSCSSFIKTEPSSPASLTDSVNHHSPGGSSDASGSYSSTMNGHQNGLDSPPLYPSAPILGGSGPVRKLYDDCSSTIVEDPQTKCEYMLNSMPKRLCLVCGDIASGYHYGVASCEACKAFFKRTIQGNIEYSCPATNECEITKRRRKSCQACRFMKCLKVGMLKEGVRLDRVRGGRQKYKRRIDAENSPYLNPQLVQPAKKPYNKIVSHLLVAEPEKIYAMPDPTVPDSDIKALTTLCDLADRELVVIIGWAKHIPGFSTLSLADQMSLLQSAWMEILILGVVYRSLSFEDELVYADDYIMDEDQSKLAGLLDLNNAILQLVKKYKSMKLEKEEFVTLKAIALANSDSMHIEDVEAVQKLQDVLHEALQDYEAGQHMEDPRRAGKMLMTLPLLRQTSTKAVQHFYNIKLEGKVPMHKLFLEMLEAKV
Bile acid receptor (Homo sapiens), sequence (Q96RI1 whole entry, looked up, the tested form may be a part): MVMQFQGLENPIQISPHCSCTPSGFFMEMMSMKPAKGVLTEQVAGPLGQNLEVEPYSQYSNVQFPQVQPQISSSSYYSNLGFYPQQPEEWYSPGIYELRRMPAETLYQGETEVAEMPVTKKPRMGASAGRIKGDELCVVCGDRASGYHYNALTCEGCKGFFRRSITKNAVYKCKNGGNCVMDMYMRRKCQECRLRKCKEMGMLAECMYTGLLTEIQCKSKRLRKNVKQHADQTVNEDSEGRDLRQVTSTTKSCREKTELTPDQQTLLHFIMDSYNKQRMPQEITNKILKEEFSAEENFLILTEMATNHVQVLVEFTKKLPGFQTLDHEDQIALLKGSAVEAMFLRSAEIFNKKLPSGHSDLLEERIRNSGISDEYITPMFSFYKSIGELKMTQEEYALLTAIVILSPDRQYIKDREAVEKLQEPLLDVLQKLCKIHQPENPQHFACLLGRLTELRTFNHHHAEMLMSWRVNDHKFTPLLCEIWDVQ
Estrogen receptor (Homo sapiens), sequence (P03372 whole entry, looked up, the tested form may be a part): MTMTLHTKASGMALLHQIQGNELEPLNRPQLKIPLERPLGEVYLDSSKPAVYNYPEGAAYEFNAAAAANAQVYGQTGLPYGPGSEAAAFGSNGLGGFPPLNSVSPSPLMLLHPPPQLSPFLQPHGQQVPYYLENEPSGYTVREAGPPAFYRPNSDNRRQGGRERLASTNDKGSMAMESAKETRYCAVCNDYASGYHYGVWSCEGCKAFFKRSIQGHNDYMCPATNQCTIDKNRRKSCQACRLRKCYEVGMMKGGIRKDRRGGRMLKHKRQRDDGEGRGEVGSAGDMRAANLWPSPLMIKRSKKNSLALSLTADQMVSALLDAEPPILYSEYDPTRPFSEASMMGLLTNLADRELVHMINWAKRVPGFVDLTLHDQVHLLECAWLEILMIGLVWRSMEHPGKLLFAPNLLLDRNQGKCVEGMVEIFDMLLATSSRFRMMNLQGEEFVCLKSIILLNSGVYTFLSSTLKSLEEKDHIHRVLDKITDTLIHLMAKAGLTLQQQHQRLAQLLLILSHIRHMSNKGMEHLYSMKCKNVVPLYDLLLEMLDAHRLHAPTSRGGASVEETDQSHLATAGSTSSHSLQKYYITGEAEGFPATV

Structure (SMILES) | outcome [1] | outcome [2] | outcome [3] | outcome [4] | outcome [5] | outcome [6] | outcome [7] | outcome [8] | outcome [9] | outcome [10] | outcome [11] | outcome [12] | outcome [13] | outcome [14] | outcome [15] | outcome [16] | outcome [17] | AC50 [18]
CCCCCCCC=O | inactive | inactive | inactive | inactive | inactive | inactive | inactive | inactive | inactive |  |  |  |  |  |  |  |  | 
CN[C@H]1CC[C@@H](c2ccc(Cl)c(Cl)c2)c2ccc(S(N)(=O)=O)cc21 | inactive | inactive | inactive | inactive | inactive | inactive | inactive |  | inactive | inactive | inactive | inactive | inactive | inactive | inactive | inactive |  | 
NCC1(Cc2noc(=O)[nH]2)CCCCC1 | inactive | inactive | inactive | inactive |  |  | inactive | inactive | inactive | inactive |  |  | inactive |  |  |  | inactive | 
c1cc(-c2ccncc2)ccn1 | inactive | inactive | inactive | inactive |  | inactive |  | inactive | inactive |  |  | inactive | inactive |  |  |  | inactive | 
Cc1cccc([N+](=O)[O-])c1C | inactive | inactive | inactive | inactive |  |  | inactive | inactive | inactive | inactive |  |  | inactive |  |  | inactive |  | 44.3 µM (active)
